Data taken from PubChem BioAssay (NCI).
This is part of a sample that, as a whole, favours compounds with a hit. Of some 83,000 tested, about 20% had one in any assay.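 Compound tested at a single concentration for 48 hours in 96-well plates; a percent growth value below 10 was scored as active.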 Unmarked numbers belong to inactive results. Active and inactive are the calls of the source.

Columns and labels:
Test in all cases: NCI-60 one-dose screen, 48 h (100 = growth as untreated, 0 = no growth, -100 = all killed)
Conditions in all cases: 10 µM unless noted
[1] = system: T-47D breast
[2] = system: BT-549 breast
[3] = system: MDA-MB-435 melanoma
[4] = system: SW-620 colon
[5] = system: MCF7 breast
[6] = system: HCT-116 colon
[7] = system: HCC-2998 colon
[8] = system: KM12 colon

SMILES | growth [1] | growth [2] | growth [3] | growth [4] | growth [5] | growth [6] | growth [7] | growth [8]
NC(N)=Nc1nc2ccccc2n2c1nc1ccccc12 | 40.7% | 83% | 33.3% | 24.9% | 8.98% (active) | 18.2% | 46.3% | 33.6%
O=c1[nH]c2ccccc2n1C1CCN(CCOc2ccccc2)CC1 | 87.5% | 90.3% | 97.7% | 103% | 81.3% | 84.7% | 98.5% | 96.9%
Cc1nc2c(c(N3CCCc4ccccc43)n1)CCC2 | 45.3% | -12.1% (active) | 1.15% (active) | 22.5% | 14.6% | -17% (active) | 18.3% | 0.58% (active)
CCN1C(=O)N(CC)C2C1NN=c1s/c(=C\c3cccs3)c(=O)n12 (stereo not given) | 60.6% | 19.8% | -31.8% (active) | 20.9% | 19.9% | 15.4% | 21% | 19.8%
Cc1ccc(N2CCN(C(=S)c3cccs3)CC2)cc1 | 86.2% | 74.2% | 109% | 108% | 89.3% | 93.2% | 94.3% | 113%
O=C(CSc1nnc(-c2ccc(NC(=O)c3cccnc3)cc2)o1)N[C@@H](Cc1ccc(O)cc1)C(=O)O | 86% | 113% | 108% | 111% | 105% | 99.6% | 108% | 110%
CCn1c(C)nc2cc(C(N)=O)ccc21 | 113% | 111% | 131% | 100% | 91.5% | 94.6% | 96.9% | 107%
O=C(NCCc1ccc(O)c(O)c1)C12CC3CC(CC(C3)C1)C2 | 93.1% | 92.7% | 107% | 91% | 89.4% | 82.6% | 115% | 117%
O=C1/C(=C\c2c[nH]c3ccccc23)c2ccccc2N1c1c(Cl)cccc1Cl | 1.28% (active) | -22.1% (active) | -21.6% (active) | 5.11% (active) | 0.197% (active) | -100% (active) | -91.9% (active) | -82.3% (active)
COc1cc(Cn2ncc3ccc(NC(=O)c4cc5ccccc5oc4=N)cc32)cc(OC)c1OC | 39.6% | 43.6% | -16.1% (active) | 43.5% | 25% | 26.6% | 85% | 32.5%
CCN(CC)CCCC(C)Nc1c2ccc(Cl)cc2nc2ccc(O)cc12 (stereo not given) | 49.7% | 64.8% | 27% | 24.5% | 6.22% (active) | 14.8% | 25.4% | 30.4%
COC1=C(OC)C(=O)C(OC)=C(OC)C1=O | 94.2% | 101% | 103% | 101% | 99.5% | 98.6% | 89.3% | 100%
c1ccc(Nc2nc(-c3ccccn3)cs2)nc1 | 26.4% | 43.9% | 30.9% | 30.2% | 14.7% | 10.3% | 38.3% | 29%
CC(C)(C)c1ccc(/C=C/C(=O)Nc2ccc(O)cc2)cc1 | 64.4% | 66.6% | 50.9% | 71% | 60.9% | 68.1% | 97% | 36.5%
COC(=O)[C@]12CC[C@@H](C)[C@H](C)[C@@H]1C1=CC[C@@H]3[C@@]4(C)C(C=O)=C[C@@](C)(COC(=O)/C=C/c5ccccc5)[C@@H]4[C@H](O)C[C@@]3(C)[C@]1(C)CC2 | -6.88% (active) | -7.43% (active) | -6.08% (active) | 5.68% (active) | 10.6% | -72.5% (active) | -29.9% (active) | 6.25% (active)
Cc1ccc(S(=O)(=O)NCC[C@@H]2C[C@H]2c2cc3ccccc3s2)cc1 | 77.9% | 102% | 104% | 103% | 93.7% | 93.8% | 106% | 96.1%
COC(=O)[C@]12CC[C@@H](C)[C@H](C)[C@@H]1C1=CC[C@@H]3[C@@]4(C)C(C=O)=C[C@@](C)(COC(=O)c5ccco5)C4=CC[C@@]3(C)[C@]1(C)CC2 | -8.1% (active) | 5.64% (active) | -22.3% (active) | -7.67% (active) | 11.4% | -71.3% (active) | -7.04% (active) | 8.54% (active)
N=C(N)c1ccc(-c2ccc(-c3cncc4ccccc34)s2)s1 | -58.3% (active) | 36.9% | -91.2% (active) | -68.4% (active) | -68.7% (active) | -84.4% (active) | -78.3% (active) | -78.8% (active)
c1ccc(-c2nc([P+](c3ccccc3)(c3ccccc3)c3ccccc3)c(N3CCOCC3)o2)cc1 | -3.03% (active) | -5.41% (active) | -1.04% (active) | 14.4% | 2.94% (active) | 2.08% (active) | 26.5% | -1.22% (active)
COc1ccc(NC(=O)CSc2nc(C)c(C(C)=O)n2-c2ccc(Cl)cc2)cc1 | 80.5% | 80.4% | 89% | 96.1% | 92.9% | 81.3% | 90.3% | 95.5%
CC(=O)[C@@H]1CC[C@]2(COS(=O)(=O)c3ccc(C)cc3)CC[C@]3(C)[C@H](CC[C@@H]4[C@@]5(C)CCCNC(C)(C)[C@@H]5CC[C@]43C)[C@@H]12 | 49.7% | 82.6% | 52.2% | 9.71% (active) | 58.2% | 32.8% | 26.6% | 52.3%
CCCCn1c(=O)c2c(nc(NCCc3ccc(O)c(O)c3)n2CCC)n(CCCC)c1=O | 49.3% | 102% | 82.6% | 89.1% | 65% | 63.3% | 78.8% | 61.3%
NC[C@H](O)c1ccc(O)c(O)c1 | 110% | 88.7% | 109% | 105% | 110% | 95.6% | 102% | 103%
OC(c1cccc(-n2ccc(C(F)(F)F)n2)c1)c1cnccc1NC1CCCCCC1 (stereo not given) | 22.6% | 82.5% | -77.4% (active) | -86.4% (active) | -14.4% (active) | -79.4% (active) | -88.8% (active) | -47.1% (active)
COc1cccc(C(=O)NCCNc2cc(-c3cn(-c4ccccc4)nc3-c3cccc(OC)c3)ccn2)c1 | 22.1% | 40.8% | 64.3% | 71.1% | 56.7% | 40.9% | 63.9% | 41.5%
CC/C=C/C/C=C/C/C=C/C/C=C/C/C=C/C/C=C/CCC(=O)Nc1ccn([C@@H]2O[C@H](CO)[C@@H](O)C2(F)F)c(=O)n1 | 28.9% | 29.8% | 36.9% | 30.8% | 14.3% | 12.1% | 55.1% | 43.5%
C#Cc1cccc(NC(=O)c2ccc(NC(=O)CCl)cc2)c1 | 19.1% [8.25 µM] | -44.8% [8.25 µM] (active) | -4.26% [8.25 µM] (active) | -75.5% [8.25 µM] (active) | 4.22% [8.25 µM] (active) | -30.3% [8.25 µM] (active) | 92.8% [8.25 µM] | 37.9% [8.25 µM]
CNC(=O)CCN1CCN(CC/C=C2\c3ccccc3Sc3ccc(Cl)cc32)CC1 | 85% | 91.5% | 72.3% | 86.9% | 73.2% | 68.8% | 83.6% | 62.3%
O=C1/C(=C/c2ccc(F)cc2)C=C(c2ccccc2)N1CCc1ccccc1 | 52.1% | 79.3% | 65.4% | 70% | 50.4% | 29.4% | 85% | 62.2%
CCOc1c(C#N)nnc2c(C#N)c(NC(=O)c3ccccc3)nn12 | 98.8% | 102% | 102% | 102% | 93.4% | 100% | 104% | 101%
